Values joined by “and” are separate entries in the source; they are usually repeats but may differ in a detail not shown here. Identical values can stand only once. Whole data set: some 5,400 compounds, median “IFI” near 2, cut for the highest 2% near 22. Shown is part of a subset that was picked to be rich in the highest values.

The test can be described thus: NOVARTIS: Inhibition Frequency Index (IFI) - the number of HTS assays where a compound showed > 50% inhibition/induction, expressed as a percentage of the number of assays in which the compound was tested. The test is classed as functional.
Regarding GNF-Pf-2945, CHEMBL581676, the IFI was 1.82%.
Consider GNF-Pf-448, CHEMBL580641, for which the IFI was determined as 30%.
For GNF-Pf-1437, CHEMBL576411 the value was 14.3%.
For `Nc1nc(N)c2c(OCc3ccc(C(F)(F)F)cc3)cccc2n1` the value was 7.63%; for `O=C(Cc1cccs1)N1CCN(c2ccccn2)CC1`, 2.35%; for `CN(C)c1ccc(C(=C2C=CC(=[N+](C)C)C=C2)c2ccc(N(C)C)cc2)cc1`, 25.7%.
For `COc1ccc(C[C@H](N)C(=O)N[C@H]2[C@@H](O)[C@H](n3cnc4c(N(C)C)ncnc43)O[C@@H]2CO)cc1`, the IFI was found to be 30.8%.
`COc1cc(NC(C)CCCN(Cc2ccc(OC)c(OC)c2)C(=O)CC(C)CC(C)(C)C)c2ncccc2c1` (centres undefined): the IFI turned out to be 3.64%.
With `CSc1oc(-c2ccccc2)nc1C(N)=O`, the IFI was determined as 0%.
The molecule `COc1ccc(-c2nc(CN3CCCCC3)ccc2O)cc1` displayed an IFI of 0%.
Then `C=CCSc1nc(N)c2c3c(sc2n1)CN(CCC)CC3`, with 14%.
`CC[n+]1c(/C=C/C=C2\N(C)c3ccccc3C2(C)C)n(-c2ccccc2)c2ccc(Cl)cc21` showed an IFI of 21.4%.
Regarding `CCc1ccc(C=NNC(=O)COc2ccc3c(c2)OCO3)cc1`, the IFI stood at 0%.
In turn, `O=C1CCC(c2ccc(Cl)c(Cl)c2)c2ccc(O)cc21` (centres undefined) gave an IFI of 0%.
`CC[n+]1c(/C=C/C=C2\N(C)c3ccccc3C2(C)C)n(CCCOC(C)=O)c2ccccc21`: the IFI turned out to be 14.3%.
With `COc1ccc(NC(=O)CCCCCn2c(SCc3cc(=O)oc4cc(O)ccc34)nc3ccsc3c2=O)cc1`, the IFI worked out at 0%.
For `CC1=C(CO)C(=O)O[C@@H]([C@@H](C)[C@H]2CC[C@H]3[C@@H]4C[C@H]5O[C@]56[C@@H](O)C=CC(=O)[C@]6(C)C4CC[C@]23C)C1` (some centres undefined) the value was 32.1%.
As for `CO[C@H]1C[C@H](C)Cc2cc(O)cc(c2)NC(=O)C(C)=CCC[C@H](OC)[C@@H](OC(N)=O)C(C)=CC(C)[C@H]1O` (some centres undefined), the IFI stood at 9.62%.
As to `CC(=O)Nc1cc(C(=O)Nc2ccc(C3=NCCN3)cc2)ccc1C(=O)Nc1ccc(C2=NCCN2)cc1`, the IFI is 0%.
For `CC1CN(C(=O)C(Cc2c[nH]c3ccccc23)NC(=O)C(c2ccccc2)c2ccccc2)CCN1C(=O)NCc1ccccc1` (centres undefined), the IFI amounted to 0%.
`COc1cccc2c1C(=O)c1c(O)c3c(c(O)c1C2=O)C[C@](O)(C(C)=O)C[C@@H]3O[C@H]1C[C@@H](N)[C@H](O)[C@H](C)O1` yielded an IFI of 19.7%.
`CC1CCN(S(=O)(=O)c2ccc(C(=O)Nc3sc4c(c3C(N)=O)CCN(C)C4)cc2)CC1` displayed an IFI of 0%.
`COc1cccc2c1C(=O)c1c(O)c3c(c(O)c1C2=O)C[C@@](O)(C(=O)CO)C[C@@H]3O[C@@H]1C[C@H](N)[C@H](O)[C@H](C)O1` returned an IFI of 25.6%.
Then `c1ccc(C2=NN(c3ccccc3)C(c3ccc4c(c3)OCO4)N2c2ccc(N3CCOCC3)cc2)cc1` (centres undefined), with 23.1%.
Turning to `CCOC(=O)c1sc2nc(N)c(C#N)c(-c3cccs3)c2c1N`, the IFI worked out at 1.35%.
For `Brc1ccc(-c2n(Cc3ccccc3)c3ccccc3[n+]2Cc2ccccc2)o1` the value was 15.4%; for `CSc1oc(C(C)(C)C)nc1[P+](c1ccccc1)(c1ccccc1)c1ccccc1`, 23.2%; for `Cc1oc2c(c1C(=O)N1CCC(C)CC1)C(=O)c1ccccc1C2=O`, 15.4%.
With `C[n+]1c2ccccc2nc2ccc(NC3CCCCC3N)cc21` (centres undefined), the IFI was determined as 23.1%.
Consider `CN1C=CC(=Cc2sc3ccccc3[n+]2C)C=C1`, for which the IFI stood at 0%.
Regarding `CCN(CC)S(=O)(=O)c1ccc(-c2csc(Nc3ccc(C)c(C)c3)n2)cc1`, the IFI was found to be 4.71%.
For the molecule `O=S(=O)(c1ccccc1)N1CCN(CC2CNCCO2)CC1` (centres undefined), the IFI is 1.41%.
The molecule `Cc1ccc(-c2c3c4n(c(-c5ccc(Cl)cc5)cn4c2C(=O)Nc2ccccc2Cl)CCCC3)cc1` registered an IFI of 6.06%.
`Cn1nc(C(=O)NCc2ccccc2)c2c1CCN(Cc1cccc(O)c1)C2` had an IFI of 1.22%.
In turn, `CC[n+]1c(C=CC=C2N(C)c3ccccc3C2(C)C)sc2ccccc21` returned an IFI of 28.6%.
On to `Oc1c(C(Nc2ccccn2)c2cccc(Cl)c2Cl)ccc2cccnc12` (centres undefined), for which the IFI stood at 15.4%.
Then `CC(C)C[C@@H]1NC(=O)[C@@H](CC(C)C)NC(=O)[C@H](C(C)C)NC(=O)[C@H]2CSSC[C@@H](NC1=O)C(=O)N2`, with 25.9%; and `COCCN1C(=O)c2[nH]nc(-c3ccccc3O)c2C1c1ccc(SC)cc1` (centres undefined), with 0%.
For `COc1ccc(C2(CNCC(O)c3cccc([N+](=O)[O-])c3)CCCC2)cc1OC` (centres undefined) the value was 0%.
As for `COc1ccc2c(c1)c(C)cc[n+]2Cc1ccccc1`, the IFI was determined as 6.3%.
Molecule `CCCCNC(=S)N(Cc1cccs1)Cc1cc2cc(C)ccc2[nH]c1=O` gave an IFI of 1.82%.
Regarding `CC[n+]1ccccc1C=Cc1ccc(N(C)C)cc1`, the IFI was 6.57% and 5.88%.
In turn, `CC[n+]1c(C=CN(C)c2ccccc2)oc(-c2ccccc2)c1-c1ccccc1` returned an IFI of 22.7%.
Molecule `Cc1ccc2ncnc(Nc3cccc(C(F)(F)F)c3)c2c1` had an IFI of 4.41%.
`C=CCSc1oc(-c2ccco2)nc1[P+](c1ccccc1)(c1ccccc1)c1ccccc1` yielded an IFI of 23.1%.
The molecule `CCOC(=O)c1c(C)oc2c1C(=O)c1ccccc1C2=O` yielded an IFI of 3.17%.
The molecule `c1ccc(-c2cc(NCCCN3CCOCC3)nc(-c3ccccn3)n2)nc1` came in with an IFI of 15.4%.
For the molecule `CC(C)(C)c1ccc(-c2c[n+](-c3ccccc3)c3n2CCCS3)cc1`, the IFI was 23.1%.
As for `CN(C)c1ccc(/C=C/c2cccc[n+]2C)cc1`, the IFI is 6.3%.
In turn, `CCCCCc1ccc(OCCOCC[n+]2ccccc2)c(CCCCC)c1` displayed an IFI of 4.54%.
As to `CC[n+]1c(/C=C/C=C2\N(C)c3ccccc3C2(C)C)n(Cc2ccccc2)c2ccccc21`, the IFI amounted to 32.6%.
Then `CC[n+]1c(C=CN(C)c2ccccc2)sc2ccc(Cl)cc21`, with 9.09%; and `CCN1C=C(c2ccc(C)cc2)S/C1=C\c1sc2ccccc2[n+]1C`, with 14.7%.
`Cc1cc(Nc2cccc3ccccc23)nc(Nc2cccc3ccccc23)n1` came in with an IFI of 0%.
For the molecule `C=CCC(=O)NC1CCN(CC(O)CN(Cc2ccccc2)S(=O)(=O)c2ccccc2)C1` (centres undefined), the IFI worked out at 2.91%.
Consider `CCC(C)(C)c1ccc(Oc2ccc(NC(=O)c3ccc([N+](=O)[O-])o3)cc2)cc1`, for which the IFI amounted to 15.2%.
Then `CC[n+]1c(/C=C/C=C2\N(C)c3ccccc3C2(C)C)n(-c2ccccc2)c2ccc(C)cc21`, with 21.4%; and `CN(C)c1ccc(/C=C/c2cccc(/C=C/c3ccc(N(C)C)cc3)[n+]2C)cc1`, with 25%.
`COc1cc(/C=C2\CC/C(=C\c3cc(OC)c(OC)c(OC)c3)C2=O)cc(OC)c1OC` had an IFI of 2.7%.
With `Cc1oc2c(c1C(=O)NCCCn1ccnc1)C(=O)c1ccccc1C2=O`, the IFI came out at 24.3%.
The molecule `N#C/C(=C\c1ccc(Sc2ccccc2)o1)c1nc2ccccc2[nH]1` showed an IFI of 6.74%.
Then `CC(C)(C)CC(=O)NCc1ccc(OC2CCN(CC(c3ccccc3)c3ccccc3)CC2)cc1`, with 7.04%; and `CCCCN(CCCC)[P+](N(CCCC)CCCC)(N(CCCC)CCCC)N(CCCC)CCCC`, with 27.3%; and `COc1ccc(-c2cc(C3CCN(c4nc(N)c5cc(OC)c(OC)cc5n4)CC3)n[nH]2)cc1OC`, with 7.41%.
For the molecule `CC12C(=O)N(c3cccc(C(=O)O)c3)C(=O)C1C1c3ccccc3C2c2ccccc21` (centres undefined), the IFI came out at 0%.
For `C[n+]1c2ccccc2nc2ccc(NCCc3cnc[nH]3)cc21` the value was 15.4%.
As for `CCCCNC(=O)NC(Cc1c[nH]c2ccccc12)C(=O)NC1CCCCC1` (centres undefined), the IFI turned out to be 4.21%.
For the molecule `Cc1ccc(S(=O)(=O)c2c(COC(=O)c3cccc(C)c3)c(-c3ccccc3)nn2C)cc1`, the IFI is 3.9%.
With `CC(C(=O)NCCCN)N(Cc1ccccc1)S(C)(=O)=O` (centres undefined), the IFI is 3.92%.
`CN(C)c1ccc(-c2cc(-c3ccccc3)[s+]c(-c3ccccc3)c2)cc1` registered an IFI of 31.4%.
`CC1CCCCN1CCCNc1ncc(C(=O)NCCc2ccccc2)c(NCC2CCCO2)n1` (centres undefined) displayed an IFI of 3.81%.
`CCOC(=O)c1cnc2cc(OCC(C)C)c(OCC(C)C)cc2c1O` came in with an IFI of 0.649%.
Then `CCN1C(=Cc2sc3ccccc3[n+]2C)C=Cc2cccc(C)c21`, with 23.1%; and `CN(C)c1cc[n+](CC(=O)c2ccc(Cl)cc2)cc1`, with 0%.
With `CN1c2ccccc2N(C)C1c1ccc2c(c1)OCO2`, the IFI was 0.621%.
Then `Cc1cc(C)c2cc(CN(CCN(C)C)C(=S)NCCCN(C)C)c(=O)[nH]c2c1`, with 3.12%; and `CCN1C(=Cc2sc3ccc(O)cc3[n+]2CC)C=Cc2cc(C)ccc21`, with 15.4%; and `COc1cc2nc(Nc3ccc(F)cc3)nc(N)c2cc1OC`, with 0%.
The molecule `COc1cc(NC(C)CCCN(Cc2ccc(F)cc2)C(=O)CCc2ccccc2)c2ncccc2c1` (centres undefined) had an IFI of 1.71%.
For `CCCOC(=O)C1=C(C)NC2=C(C(=O)CC(c3ccc(OC)c(OC)c3)C2)C1c1ccc(O)c(OCC)c1` (centres undefined) the value was 0%; for `CCCCOc1ccc(C(=O)Oc2ccccc2-c2nc3cc(C)ccn3c2NC(C)(C)CC(C)(C)C)cc1`, 4.67%.
Then `CN(C)c1ccc(-c2nc(-c3ccc(-c4[nH]c(-c5ccc(N(C)C)cc5)nc4-c4ccccc4)cc3)c(-c3ccccc3)[nH]2)cc1`, with 12.5%; and `CC[n+]1c(C=CN(C)C)sc2ccccc21`, with 4.62%.
The molecule `Cc1ccc(Nc2nc(NCc3ccccc3)c3ccccc3n2)cc1` had an IFI of 0%.
On to `c1cc2cc(CN3CCc4nc(N5CCCCC5)sc4C3)ccc2[nH]1`, for which the IFI came out at 4.17%.
In turn, `CCN1C=Cc2ccccc2/C1=C\c1ccc2ccccc2[n+]1CC` came in with an IFI of 23.6%.
`CCC1=[N+](C)c2cccc3cccc(c23)N1C` came in with an IFI of 3.12%.
Take `CCC(/C=C1\Sc2ccc(OC)cc2N1CCCS(=O)(=O)O)=C\c1sc2ccc(OC)cc2[n+]1CCCS(=O)(=O)O`: the IFI was 22.7%.
For `CN(C)c1ccc(C(=Cc2cc(-c3ccccc3)cc(-c3ccccc3)[o+]2)c2ccc(N(C)C)cc2)cc1`, the IFI came out at 12.7%.
In turn, `COCCN1C(=O)c2ccccc2C(C(=O)Nc2cccc(C(F)(F)F)c2)C1c1cccs1` (centres undefined) yielded an IFI of 9.09%.
In turn, `Cc1oc2c(c1C(=O)NCC1CCCO1)C(=O)c1ccccc1C2=O` (centres undefined) came in with an IFI of 17%.
Turning to `COc1ccc2nc(-c3ccccc3)cc(NCCN(C)C)c2c1`, the IFI is 3.51%.
Take `O=C(COc1ccccc1Cl)OCc1cc(=O)n2nc(C3CC3)sc2n1`: the IFI amounted to 0%.
Consider `O=C1C(=Nc2cccc(C(F)(F)F)c2)c2ccccc2N1CN1CCc2ccccc2C1`, for which the IFI was determined as 0%.

These data come from ChEMBL document CHEMBL1156829.
